From PubChem BioAssay AID1240 (Sanford-Burnham Center for Chemical Genomics, 2008)
The campaign covered roughly 50,000 compounds. About 800 (1.6%) showed an effect of 50% or more. The sample as a whole holds a higher share of strong results than the screen did.

These molecules were tested against Bcl-2-like protein 10 (Homo sapiens) (UniProt Q9HD36) (assay: TR3 peptide-Bcl-B binding displacers, biochemical primary FP assay, phenotype converters (AID 1240;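 further: 0% = Bcl-B with tracer peptide and DMSO and 100% = tracer peptide lacking Bcl-B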)). Conditions: GST-Bcl-B / FITC-TR3 peptide fluorescence polarization; stronger effect = higher value; compound at 3.75 mg/L.
Sequence of Bcl-2-like protein 10 (Homo sapiens) (Q9HD36 whole entry, looked up): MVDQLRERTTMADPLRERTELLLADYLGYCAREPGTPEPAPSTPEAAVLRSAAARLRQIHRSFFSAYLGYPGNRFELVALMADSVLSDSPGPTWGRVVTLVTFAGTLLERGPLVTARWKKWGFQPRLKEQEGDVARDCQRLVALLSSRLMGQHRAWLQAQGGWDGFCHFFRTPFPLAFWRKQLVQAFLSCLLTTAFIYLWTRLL

| SMILES | displacement |
| --- | --- |
| CN1C(=O)NC(=O)/C(=C/c2ccc(-c3cccc(Cl)c3Cl)o2)C1=O | 74.5% |
| CCOc1c(Br)cc(/C=C2N=C(/C=C/c3ccccc3)OC/2=O)cc1OC | 105% |
| OCc1c(O)cnc2ccccc12 | 19.4% |
| CC(=O)Nc1ccc(/C=C(/C#N)C(=O)N/N=C/c2ccc(NC(C)=O)cc2)cc1 | 110% |
| COc1ccc(C2CC(C(F)(F)F)n3ncc(C(=O)NC(C)(C)C)c3N2)cc1 (configuration not stated) | 3.6% |
| COc1ccc(CCNC(=O)c2ccc(Cl)c(Cl)c2)cc1OC | 6% |
| CC1=C(C(=O)Nc2ccc(C)cc2)C(c2ccc(F)cc2)NC(=S)N1 (configuration not stated) | -4.5% |
| Cc1ccc(-c2nc(-c3cc4cc([N+](=O)[O-])cc(Br)c4oc3=O)cs2)c(C)c1 | 95.2% |
| Oc1ccccc1C=Nc1ccc2c(c1)ncn2-c1ccccc1 | 15.5% |
| COC(=O)c1cccc(N2C(=O)C=CC2=O)c1 | 1% |
| CN(C)CCCNC(=O)/C=C/c1ccc(C(C)(C)C)cc1 | 6.4% |
| Cc1ccccc1C(=O)Nc1cccc(NC(=O)c2ccc(-c3cccc(Cl)c3)o2)c1 | 0.6% |
| Brc1ccc(C=NN2CCN(Cc3ccccc3)CC2)cc1 | -17.6% |
| O=C(Nc1nc(-c2ccc([N+](=O)[O-])cc2)cs1)c1ccc(Cl)cc1 | 8.7% |
| CSC(=O)NC1(Cc2ccc(O)cc2)CCCCC1 | -4.1% |
| Cc1ccc(CN2CCN(N=Cc3c(O)ccc4ccccc34)CC2)c(C)c1 | 0.3% |
| CC(Sc1nnc(N)s1)c1ccccc1 (configuration not stated) | 5.2% |
| Cc1cccc(NC(=O)CN(c2cccc(Cl)c2)S(C)(=O)=O)c1 | 3.9% |
| CCOc1ccc2ccc(OCC)c(/C=C3/SC(=S)NC3=O)c2c1 | -0.8% |
| COC(=O)c1sccc1NC(=O)/C=C/c1ccc([N+](=O)[O-])cc1 | 5.4% |
| N#C/C(=C\c1cn(CC(=O)Nc2ccccc2)c2ccccc12)C(=O)Nc1ccc(F)cc1 | -30.3% |
| O=C1C2CCCCC2C(=O)N1CC(=O)N1c2ccccc2Sc2ccc(C(F)(F)F)cc21 (configuration not stated) | -14.3% |
| COc1ccc(C=C2C(=O)c3ccccc3C2=O)c(OC)c1 | 181% |
| CCO/C=C1\C(=O)N(CC)c2ccccc21 | 19.1% |
| CCOc1cc(/C=c2/sc3nc4ccccc4n3c2=O)cc(I)c1OCC | 77.3% |
| O=CN1CCN(c2nc(-c3ccccc3)c3cc(Cl)ccc3n2)CC1 | 113% |

| SMILES | displacement |
| --- | --- |
| Cc1ccc(-c2ccccc2)n1-c1ccc(O)c(C(=O)O)c1 | 20.4% |
| CN1C(=O)/C(=C/c2ccc3c(c2)OCO3)SC1=S | 80.3% |
| C=CCN1C(=O)/C(=C\C=C\c2ccccc2)SC1=S | 6.3% |
| CCOC(=O)c1c(NC(=O)COc2c(C)cc(C)cc2C)sc(C(=O)Nc2ccccc2)c1C | 13.1% |
| CCOc1ccc(C(=O)Nc2cc(OC)ccc2OC)cc1Br | -9% |
| Cc1cc(=O)oc2cc(OCc3ccc(F)cc3)c(Cl)cc12 | 16.8% |
| O=C(Nc1ccc(-c2nc3ccccc3[nH]2)cc1)c1cccs1 | -7.9% |
| CC1=C(C(=O)Nc2ccccc2C)C(c2ccc(F)cc2)NC(=O)N1 (configuration not stated) | 16.2% |
| O=c1[nH]c(-c2ccc(-c3ccc(F)cc3)o2)nc2sc3c(c12)CCCC3 | -13.3% |
| O=c1c2c(nc3cc(-c4ccccc4)[nH]n13)CCS2 | -12.6% |
| c1ccc(-n2ncnc2-c2ccc3c(c2)OCO3)cc1 | 4.4% |
| COc1ccc(/C=C/C(=O)c2cccc([N+](=O)[O-])c2)cc1 | 14.9% |
| CCn1cc(C(=O)NN)c(=O)c2cc(Br)ccc21 | 20.2% |
| Cc1cc(C)c2nc(Nc3nc4ccccc4c(=O)[nH]3)nc(C)c2c1 | 9.2% |
| O=C(CSCC(=O)Nc1ccccc1)NCc1ccco1 | -20.8% |
| CCOc1cc(C2C(C(=O)OC)=C(C)NC(C)=C2C(=O)OC)ccc1O | 0.1% |
| N#C/C(=C/c1ccc(I)o1)c1ccc(Cl)cc1 | -24.1% |
| COC(=O)c1ccc(NC(=O)CC2Sc3ccccc3NC2=O)cc1 (configuration not stated) | 3.1% |
| CCOC(=O)C1=C(C)N=C2SCCN2C1c1ccccc1 (configuration not stated) | -10.4% |
| O=C1/C(=C/c2ccc(Cl)c(Cl)c2)SC(=S)N1Cc1ccco1 | 14.2% |
| CCc1ccc(-n2c(C)cc(/C=C3/SC(=S)NC3=O)c2C)cc1 | 63% |
| COc1ccc(/C=C2\SC(=S)N(CCCC(=O)Nc3ncc(Cc4cccc([N+](=O)[O-])c4)s3)C2=O)cc1OC | 59% |
| CC(=O)c1cc2c(N)c(C(=O)c3ccc(Br)cc3)sc2nc1C | 10.1% |
| O=C(Nc1ccccc1)Nc1nnc(Cc2cccc(Br)c2)s1 | 1.9% |
| O=c1[nH]c(=O)n(-c2ccccc2Cl)c(O)c1C=NCCCn1ccnc1 | 11.5% |
| O=C1NC(=S)S/C1=C/c1ccc(Oc2ccc(C(F)(F)F)cc2[N+](=O)[O-])c(Cl)c1 | 2.8% |

| SMILES | displacement |
| --- | --- |
| CC(C(=O)O)N1C(=O)/C(=C/c2ccc3c(c2)OCO3)SC1=S (configuration not stated) | 9.1% |
| Cc1nc2cc(N=Cc3ccccc3O)ccc2n1C | 12.7% |
| COc1cc(C)nc(Nc2nc(C)c3ccc(C)cc3n2)n1 | 13.2% |
| CC(C)CN1C(=O)/C(=C/c2ccccc2F)SC1=S | 10.4% |
| Cc1cc(C=C2C(=O)NC(=O)NC2=O)c(C)n1-c1ccc(N2CCOCC2)cc1 | 126% |
| O=C(O)c1cccc(-c2ccc(C=C3C(=O)c4ccccc4C3=O)o2)c1 | -2.7% |
| COc1cccc(OCCCCS)c1 | 10% |
| CCOc1ccc(/C=C2\SC(=O)N(c3ccccc3)C2=O)cc1 | -1.9% |
| CC(=O)N1C(=S)NC(=O)/C1=C\c1cccnc1 | 93.4% |
| CCOC(=O)C1=C(C)N=c2s/c(=C\c3ccc4c(c3)OCO4)c(=O)n2C1c1ccc(C)cc1 (configuration not stated) | -7.1% |
| CC(C)Cc1nnc(NC(=O)Nc2ccc(Cl)c(Cl)c2)s1 | 3.9% |
| COc1sc(SC)cc1/C=N/NC(=O)C(NC(=O)c1ccccc1)c1n[nH]c(=O)c2ccccc12 (configuration not stated) | -7.7% |
| Cc1ccc(-c2csc(N)c2C(=O)OC(C)C)cc1 | -1.9% |
| C=C(C)CSc1nnc2n(-c3ccc(OC)cc3)c(=O)c3c4c(sc3n12)CCCC4 | 3% |
| CC(=O)NC1=NC(=O)/C(=C\c2ccc3c(c2)OCO3)S1 | 130% |
| Cc1cccc(N2C(=O)/C(=C/c3cc(C)n(C)c3C)C(=O)NC2=S)c1C | 111% |
| Cc1cccc(-n2c(C)cc(C=C3C(=O)NC(=S)NC3=O)c2C)c1 | 72.3% |
| O=C(CSc1nc(-c2ccccc2)c(-c2ccccc2)o1)Nc1ccccc1 | -4.2% |
| COc1ccc(/C=C2/SC(=S)N(CCc3ccccc3)C2=O)cc1OC | 105% |
| Cc1nc(C)c(/C(O)=C/c2nc3ccccc3[nH]c2=O)o1 | -8.5% |
| COc1ccc(CC(=O)Nc2ccc(Cl)c(C(F)(F)F)c2)cc1OC | 6.1% |
| C=C(NC(C)=O)C(=O)c1ccc([N+](=O)[O-])cc1 | 18.9% |
| CCN(CC)c1ccc(/C=C(\C#N)C(=O)Nc2ccc(OC)cc2)c(OC)c1 | -6.6% |
| CC1=NN(c2cccc(Cl)c2)C(=O)/C1=C/C=C/c1cccc([N+](=O)[O-])c1 | 13.6% |
| O=C(c1cccc(F)c1)N1CCN(c2ccc(F)cc2)CC1 | -11.6% |
| O=C(Nc1ccccc1)/C(=C\c1cccc(Br)c1)NC(=O)c1ccccc1 | 4.5% |

| SMILES | displacement |
| --- | --- |
| COc1ccccc1N1C(=O)C2C(C1=O)C1C=CC2C12CC2 (configuration not stated) | 15.1% |
| CCCOc1cccc(C(=O)Nc2ccc(I)cc2Cl)c1 | 10.7% |
| C=CCOc1ccc(/C=C/C(=O)c2ccc(Cl)cc2)cc1 | -2.1% |
| COc1ccccc1/C=C1/SC(=Nc2ccc(F)cc2)NC1=O | 161% |
| O=Cc1ccc(/C=C2/SC(=S)N(Cc3ccccc3)C2=O)cc1 | 10.5% |
| O=C(CN1C(=O)/C(=C/c2ccc(Br)cc2)SC1=S)Nc1ncc(Cc2cccc([N+](=O)[O-])c2)s1 | 17.9% |
| COc1ccc(Br)cc1C(=O)Nc1ccc(-c2nc3ncccc3o2)cc1 | 5.4% |
| Cc1cccc(N2C(=O)Cn3c2nc2c3c(=O)n(C)c(=O)n2C)c1 | -5.8% |
| O=C(Nc1ccc(Cc2ccncc2)cc1)c1ccc(-c2ccc(Br)cc2)o1 | 109% |
| COc1ccc(C(=O)N2CCN(Cc3cccc4ccccc34)CC2)cc1OC | -5.2% |
| O=C(Cn1cc(C=C2C(=O)NC(=S)NC2=O)c2ccccc21)Nc1ccccc1 | 130% |
| CC1(C)CC(NC(=O)c2ccccc2F)CC(C)(C)N1 | -12.3% |
| O=c1/c(=C/c2ccccc2OCc2ccccc2F)sc2nc3ccccc3n12 | 12.4% |
| COc1ccccc1-c1coc2cc(OC(=O)c3ccc(Cl)cc3)ccc2c1=O | -2% |
| Cc1ccc(-c2nn(-c3ccccc3)cc2C=O)o1 | -0.3% |
| CCN(CC)c1ccc(/C=C2\C(=O)NC(=O)N(c3ccc(OC)cc3)C2=O)c(OC)c1 | 10% |
| O=S1(=O)CCC(NC(=S)SCCOc2ccccc2OCCO)C1 (configuration not stated) | 6.3% |
| COc1ccc(C(=O)NNC(=O)c2cccc(C)c2O)cc1OC | -1.1% |
| C#CCOc1c(Br)cc(/C=C2\C(=O)NC(=O)N(c3ccc(Cl)cc3)C2=O)cc1OC | -0.6% |
| COc1ccc([N+](=O)[O-])cc1-c1ccc(/C=C2\C(=O)NC(=O)N(c3ccc(Cl)cc3)C2=O)o1 | 25.1% |
| O=C(Oc1ccc2ccccc2c1)c1cc([N+](=O)[O-])ccc1Cl | -0.9% |
| Cc1cccc(-c2noc(-c3cccc([N+](=O)[O-])c3C)n2)c1 | 78.9% |
| O=Cc1cc(Br)ccc1OCc1c(F)cccc1Cl | 0.3% |
| O=C1NC(=O)N(c2ccccc2)C(=O)/C1=C/c1ccc(N2CCCC2)cc1 | -30.2% |
